POLB inh: blocks human DNA polymerase beta activity; AID 485314; Potency, µM (doses to about 114 µM), usual class: inhibitors; hit rate 1.3% among 340,000; Pol beta primer extension/strand displacement, fluorescence kinetic
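Enzyme-only controls used 10 nM Pol beta; buffer lacking enzyme served as negative control. Compound preincubated 15 min, then 50 nM substrate added; 0 and 10 min reads at room temperature.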
POLH inh: DNA polymerase eta (human) inhibition. Q9Y253. Potency, µM (top dose mostly 114 µM), hits mostly inhibitors. hit rate 1.2% among 390,000. recombinant Pol eta, fluorescent DNA replication assay
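Pol eta (10 nM) was preincubated with compounds for 15 min at room temperature, after which fluorescent replication substrate (50 nM final) was added to start the reaction. Fluorescence was read kinetically at 0 and 10 min.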
POLI inh: DNA polymerase iota (human) inhibition; Potency, µM (titrated, usually from 115 µM), usual class: inhibitors; AID 588590; Q9UNA4; hit rate 1% among 390,000; Pol iota fluorescent replication assay, 10 min
Target sequence (Q9UNA4 whole entry, looked up): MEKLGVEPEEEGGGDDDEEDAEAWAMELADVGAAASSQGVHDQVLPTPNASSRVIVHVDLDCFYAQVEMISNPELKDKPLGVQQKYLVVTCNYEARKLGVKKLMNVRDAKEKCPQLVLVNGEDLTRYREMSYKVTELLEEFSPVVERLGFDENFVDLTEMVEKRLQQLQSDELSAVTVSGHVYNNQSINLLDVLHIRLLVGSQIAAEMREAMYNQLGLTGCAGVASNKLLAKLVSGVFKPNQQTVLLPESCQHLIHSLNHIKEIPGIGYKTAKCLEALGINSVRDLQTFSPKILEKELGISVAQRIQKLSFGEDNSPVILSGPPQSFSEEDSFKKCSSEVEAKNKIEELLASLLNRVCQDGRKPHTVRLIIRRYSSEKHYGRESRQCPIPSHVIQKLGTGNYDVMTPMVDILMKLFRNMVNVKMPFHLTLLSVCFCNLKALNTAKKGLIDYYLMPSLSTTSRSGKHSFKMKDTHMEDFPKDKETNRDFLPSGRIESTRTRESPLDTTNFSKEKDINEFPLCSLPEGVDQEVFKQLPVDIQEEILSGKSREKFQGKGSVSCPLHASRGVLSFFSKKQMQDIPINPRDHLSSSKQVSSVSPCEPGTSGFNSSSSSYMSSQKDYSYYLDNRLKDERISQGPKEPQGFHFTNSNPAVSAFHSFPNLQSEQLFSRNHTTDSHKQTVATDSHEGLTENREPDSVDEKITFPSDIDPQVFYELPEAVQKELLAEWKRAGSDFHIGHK
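Fluorescent replication assay read twice, at 0 min and 10 min after adding 50 nM (final) substrate. Enzyme (10 nM) and compounds were first incubated 15 min at room temperature; enzyme-free buffer wells were negative controls.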
Pol kappa inh: inhibitors of human DNA polymerase kappa | Q9UBT6 | purified Pol kappa, fluorescent DNA synthesis assay, 10 min | Potency, µM (highest dose often 107 µM), usual class: inhibitors | hit rate 0.53% among 400,000
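Kinetic fluorescence screen: compound preincubated 15 min RT with 10 nM enzyme; 50 nM substrate (final) initiates; reads at 0/10 min.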
WRN helicase inh: WRN helicase (human) inhibition; WRN helicase unwinding, fluorescent forked duplex, kinetic; Potency, µM (doses to about 114 µM), most hits filed as inhibitors; hit rate 0.46% among 360,000; AID 651768; further: nearly all actives have a fitted effect of over 55% in size
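Kinetic red-fluorescence monitoring (525/598 nm) tracks WRN helicase activity after 100 nM fluorophore-quencher forked duplex and 2 mM ATP are added to 20 nM enzyme pretreated 15 min at room temperature with compound.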
FEN1 inhibitor: human FEN1 inhibition; hit rate 0.35% among 390,000; Recombinant FEN1 flap cleavage, fluorescence, 15 min; Potency, µM (doses to about 114 µM), actives largely listed as inhibitors; AID 588795; further: nearly all actives have a fitted effect of over 65% in size
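Nuclease activity of 10 nM FEN1 was measured after 15 min of room-temperature exposure to titrated compounds, by adding 50 nM flap substrate and reading plates at 0 and 15 min.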
Numbers stand for hits; - = inactive; ? = inconclusive; . = not tested or not shown; ! = not active in a repeat; [ ] = another dose, or the depositor's remark. Shown are actives, neighbours in structure and some others; about 2.4% of the full set was active somewhere. The call rests on the fitted dose curve; in most records, active means well fitted curve in the direction sought with a large enough effect; inconclusive means small, poorly fitted or top-dose-only effect, or another doubt; inactive means no such curve, though single readings can be large; an effect the other way counts as inactive or inconclusive.

SMILES | POLB inh | POLH inh | POLI inh | Pol kappa inh | WRN helicase inh | FEN1 inhibitor
O=C(CCC1CCCCC1)NCCN1C2=NC[C@H](Cc3ccc(O)cc3)N2C[C@H]1Cc1ccc(O)cc1 | - | - | - | - | - | -
O=C(O)c1cc(NS(=O)(=O)c2ccc(NC3CCCCC3)c([N+](=O)[O-])c2)cc(C(=O)O)c1 | - | 44.7µM | - | - | -[11.6 µM] | -
Cc1cc(C)cc(OCC(=O)NNC(=O)c2cc3ccccc3o2)c1 | - | - | - | - | - | -
CC1=C(C(N)=O)C(c2cccs2)n2nc(-c3cccc(C)c3)nc2N1 (centres undefined) | - | - | - | - | - | -
COc1cc(OC)c(/C=C/c2cc[n+](C)c3ccccc23)c(OC)c1 | . | . | - | - | . | ?
O=S(=O)(O)c1cccc2c(N=Nc3ccc(O)c4ncccc34)cccc12 | ? | 3.2µM | ? | - | 22µM | ?
Cc1ccccc1OCC(=O)N1CCC2(CC1)CC(=O)c1ccccc1O2 | . | - | - | - | - | -
COc1cc(C2NC(=O)NC(c3ccccc3)=C2C(C)=O)cc(Cl)c1OCC(=O)O (centres undefined) | - | 28.2µM | - | - | - | -
Cc1cc(NC(=O)c2cc(-c3ccccc3)on2)n(-c2ccccc2)n1 | - | - | - | - | - | -
Cc1ccc(-c2nc3ccccc3[nH]2)cc1NC(=O)COc1cccc(C)c1C | - | - | 89.1µM | - | . | -
CCc1ccc(NCCC(=O)c2ccc(Cl)cc2)cc1 | - | - | - | - | - | -
O=S(=O)(c1ccc(OC(F)(F)F)cc1)N1CCCC(c2ccccc2)C1 (centres undefined) | - | - | ? | - | - | -
NS(=O)(=O)c1ccc(CCNC(=O)CCC(=O)c2cccs2)cc1 | . | 89µM | - | - | -[11.6 µM] | -
Cc1ccc(NC(=O)CN2C(=O)/C(=C\c3cccs3)SC2=S)cc1 | - | - | - | - | - | -
CCc1ccc(OCC(=O)NNC(=O)c2cc3ccccc3o2)cc1 | 25µM | - | - | - | ? | -
CSc1nsc(/C=C/Nc2ccc(F)cc2)c1C#N | - | - | ? | - | - | -
COc1cc(C2NC(=S)NC(c3ccccc3)=C2C(C)=O)cc(Cl)c1OCC(=O)O (centres undefined) | - | - | - | - | - | -
COc1cc(C(=O)Nc2ccccc2-c2nnn(CC(N)=O)n2)cc(OC)c1OC | - | - | - | - | - | -
COc1ccc(C(=O)COC(=O)c2ccc(Cl)nc2)c(OC)c1 | . | ? | 40µM | - | - | -
COc1ccc(C(=O)COC(=O)c2ccc3c(c2)NC(=O)CS3)c(OC)c1 | . | ? | 40µM | ? | -[11.6 µM] | -
CCOC(=O)C1=C(O)/C(=C/c2ccc(-c3ccccc3C(=O)O)o2)SC1=Nc1ccc(C)cc1 | - | 22µM | ? | 40µM | ? | 40µM
O=C(C[n+]1cccc(Cl)c1)c1ccc(O)c(O)c1 | . | . | ? | 2.24µM | . | -
CCOC(=O)c1ccc(-n2c(CN(CC)CC)nc3ccc([N+](=O)[O-])cc3c2=O)cc1 | - | - | - | - | - | -
CCN1CCCC1CNC(=O)CSCc1nc(-c2ccccc2C)oc1C (centres undefined) | - | - | - | - | - | -
O=C(Oc1ccc2c(=O)c(Oc3ccc4ccccc4c3)coc2c1)c1cncc(Br)c1 | - | - | - | - | - | -
SMILES | POLB inh | POLH inh | POLI inh | Pol kappa inh | WRN helicase inh | FEN1 inhibitor
COc1ccc(CN2C(=NC(=O)C3CCCO3)SC3CS(=O)(=O)CC32)cc1OC (centres undefined) | - | - | - | - | - | -
C=CCNS(=O)(=O)c1cc2c3c(c1)CCN3C(=O)CC2 | - | - | 28.2µM | 79.4µM | -[11.6 µM] | ?
O=C(CNC(=O)c1cccc(S(=O)(=O)N2CCc3ccccc32)c1)Nc1ccccc1Br | . | - | - | - | - | -
O=C1CN(S(=O)(=O)c2cc(C(=O)O)ccc2Cl)c2ccccc2N1 | 50µM | 50µM | ? | - | ? | -
COC(=O)c1cn(CCOc2ccccc2F)c2ccccc12 | 89µM | - | - | - | - | -
Cc1ccc(C2=NC(C(F)(F)F)(C(F)(F)F)c3c(n(-c4ccc(F)cc4)c(=O)[nH]c3=O)N2)cc1 | - | - | - | - | - | -
C=CCn1c(N)c(C(=O)OCCC)c2nc3ccccc3nc21 | - | - | - | - | - | -
S=c1[nH]nc(-c2ccc(Cl)cc2)n1/N=C/c1ccco1 | - | - | - | - | - | -
COc1ccc(NC(=O)NNC(=O)c2ccc(-c3ccccc3)cc2)cc1 | 7.94µM | - | ? | - | - | -
C/C(=N\NC(=O)c1cccc([N+](=O)[O-])c1)c1ccco1 | - | - | ? | - | - | -
Cc1c(NC(=O)c2cc([N+](=O)[O-])ccc2N2CCOCC2)cccc1-c1nc2ccccc2o1 | - | - | 22µM | - | . | -
CN(C)c1ccc(/C=C/C(=O)c2cccc(Br)c2)cc1 | ? | - | 79µM | ? | ? | -
CCCOCc1cc(CN2CCN(c3cccc(Cl)c3)CC2)c(O)c2ncccc12 | - | - | - | - | . | -
CCOc1ccc2noc3c2c1C(=O)c1ccccc1-3 | - | - | - | - | - | -
CCN1CC2=C(OC(N)=C(C#N)C2c2cccs2)/C(=C\c2cccs2)C1 (centres undefined) | - | - | 40µM | - | -[11.6 µM] | -
COc1cc(C(c2c(C)[nH][nH]c2=O)c2c(C)[nH][nH]c2=O)cc(Cl)c1O | - | - | - | - | - | -
[N-]=[N+]=NCCN1CCN(CCc2ccccc2)CCC1=O | - | - | - | - | - | -
Cc1ccc(NC(=O)NC(=O)N(C(C)C)S(=O)(=O)c2ccc(C)cc2)cc1 | 89µM | - | - | - | - | -
O=c1cc(C(O)C[N+](=O)[O-])occ1OCc1ccccc1 (centres undefined) | . | - | 25µM | ? | -[11.6 µM] | -
Cc1ccc(S(=O)(=O)c2ncccc2[N+](=O)[O-])cc1 | - | - | - | - | 50µM | -
Nc1cc(=O)[nH]c(SCC(=O)N2N=C(c3ccc4ccccc4c3)CC2c2ccccc2)n1 (centres undefined) | - | ? | 44.7µM | - | - | -
Cn1c(/N=C/c2c(O)ccc3ccccc23)nc2ccccc21 | 50µM | 89µM | 7.9µM | - | 45µM | ?
O=C(c1ccc(-c2ccccc2)cc1)N1CCC2CC1c1cc(-c3ccc4c(c3)OCO4)ccc12 (centres undefined) | . | . | . | . | - | .
